# High-throughput results deposited in PubChem BioAssay by several laboratories.
# In the library only some 2.7% were active in any assay of this set; here they are far more common.
# Shn3 inh set2 – reduction of Shn3 3'UTR firefly luciferase signal, primary screen, Schnurri-3 inhibitor project, cell-based, Clone20 osteoblasts, set 2 | 360,000 tested, 0.52% active | inhibition, % at 12.5 µM | Clone20 osteoblast Shn3 3'UTR firefly luciferase, 24 h | AID 588674, 2011;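 active = mean inhibition of at least 75% with every replicate also reaching 75%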;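 note: 0% = median of neutral control wells and 100% = pilot-screen positive control compound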
# CF NFkB block – inhibitors of PAF-induced NF-kB signaling, primary screen, cell-based, GFP fluorescence, uHTS | KKLEB NF-kB-GFP reporter, GFP fluorescence overnight | inhibition, % at 5 µM | 360,000 tested, 0.86% active;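 active = at least 50% inhibition at 5 µM, scaled per plate between neutral and stimulator controls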;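 note: PAF is a Pseudomonas aeruginosa culture filtrate used as stimulus; plate controls were PAF-stimulated DMSO wells for no effect and unstimulated DMSO wells for full effect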
# KKLEB tox – cytotoxicity in KKLEB CF airway cells, primary screen, cytotoxicity control for CF NF-kB inhibitor project, cell-based, uHTS, fluorescence assay plates; KKLEB CF airway cells viability, ATPlite luminescence, overnight; hits give low values; cells stimulated with P. aeruginosa culture filtrate; activity change (cytotoxicity), % at 5 µM; 360,000 tested, 0.36% active; AID 602141, 2011;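 active = corrected activity change at or below -50% at 5 µM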
# HIF-2a block – HIF-2a reporter inhibitors, primary screen, luminescence, 786-0 RCC cells; 786-0 RCC cells HIF-2a reporter, luciferase luminescence, overnight; inhibition, % at 18.8 µM; 360,000 tested, 0.72% active;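 active = inhibition of the luminescence signal of 40% or more relative to plate controls, in a single-dose primary screen at 18.75 µM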
# Peg3 prom inh – Peg3 promoter-driven luciferase inhibitors, primary screen, cell-based, HeLa, luciferase luminescence | inhibition, % at 20 µM | AID 588405, 2011 | 360,000 tested, 1.7% active | HeLa PEG-Prom luciferase reporter, overnight;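 active = inhibition of at least 50% at 20 µM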
# TRPM1 prom inh – inhibitors of MITF-dependent TRPM1 promoter reporter, primary screen, cell-based, SK-MEL-5, single point, luciferase; SK-MEL-5 TRPM1 promoter luciferase, 24 h; inhibition, % at 12.5 µM; 330,000 tested, 0.83% active; AID 488899, 2010;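 active = mean inhibition across replicates of 60% or more, whatever share of single replicates reaches that level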
# Mdm2-MdmX confirm – retested Mdm2-MdmX interaction blockers, confirmation, cell-based, luminescence, single concentration, set 2; shares compounds with HIF-2a block; SaOS-2 split-luciferase Mdm2/MdmX complementation; inhibition, % at 8 µM; 740 tested, 99% active; AID 504601, 2011;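 active = mean inhibition of the luminescence signal across two replicates at or above 26 percent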
# HIF-2a inh conf – HIF-2a reporter inhibitor retest, confirmation, luminescence, 786-0 RCC cells. 1,800 tested, 56% active. shares compounds with HIF-2a block. AID 651580, 2012. HIF-2a luciferase reporter luminescence, overnight. inhibition, % at 18.8 µM;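 active = mean inhibition across four replicates of at least 40 percent at the single tested concentration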
# HIF-1a cs – HIF-1a luciferase reporter signal reduction – MiaPaCa-2 cells, single concentration, counter-screen for HIF-2a inhibitor project, confirmation; shares compounds with HIF-2a block; MiaPaCa-2 HIF-1a luciferase reporter, desferoxamine, overnight; inhibition, % at 18.8 µM; 1,800 tested, 72% active; AID 651589, 2012;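 active = mean inhibition of the reporter signal across four replicates at the single tested dose of 50% or more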
# An asterisk follows results filed as active; / = no result shown.
SMILES,Shn3 inh set2,CF NFkB block,KKLEB tox,HIF-2a block,Peg3 prom inh,TRPM1 prom inh,HIF-2a inh conf,HIF-1a cs,others
O=C1Nc2ccc(Br)cc2/C1=C/C(=O)c1ccc2c(c1)OCO2,97*,37,-10,45*,53*,66*,-33,95*,
Cn1cncc1C#Cc1c(C=O)[nH]c2ccccc12,8,43,-13,43*,46,62*,38,88*,
O=C(O)CNC(=O)c1ccc(OC(F)F)cc1,-10,17,-6,9,-1,9,/,/,
CCOc1cc(/C=C2\CN(CC)C/C(=C\c3ccc(O)c(OCC)c3)C2=O)ccc1O,97*,87*,-40,93*,110*,93*,/,/,Mdm2-MdmX confirm=102*
C[C@@H]1CN([C@H](C)CO)C(=O)CCCn2nncc2CO[C@H]1CN(C)Cc1ccc(O)cc1,-12,2,-9,-7,-18,/,/,/,
CS(=O)(=O)c1ccc(S(=O)CC(=O)OCc2ccccc2)c([N+](=O)[O-])c1 (stereo unspecified),97*,89*,-45,91*,110*,83*,52*,106*,
CCOC(=O)CS(=O)(=O)c1nc(-c2ccc(F)cc2)cc(C(F)(F)F)n1,97*,85*,-44,93*,100*,99*,/,/,Mdm2-MdmX confirm=99*
CCCCCCc1cc2cc(C(=O)NC)c(=N)oc2cc1O,4,17,4,-13,16,-3,/,/,
CC(C)Cn1cnc2c(c(-c3ccccc3)c(-c3ccccc3)n2Cc2ccco2)c1=N,3,13,-15,58*,104*,17,16,102*,
C=C1CC2(CC(c3ccccc3)OC(c3ccccc3)C2)OC1=O (stereo unspecified),97*,78*,-66*,87*,96*,107*,91*,106*,
CSCCC(c1nc2ccccc2[nH]1)n1c(-c2cc(C(F)(F)F)cc(C(F)(F)F)c2)nc2ccccc21 (stereo unspecified),/,/,/,-1,/,/,/,/,
FC(F)(F)c1ccccc1Cc1c(-c2cccc(Cl)c2)nc2ccc(Cl)cn12,-26,10,3,-164,-122,/,/,/,
CCNC(=O)C1(C)CCN(Cc2ccc(C#N)cc2)C1 (stereo unspecified),-2,2,5,-1,-7,/,/,/,
COc1cccc(C(=O)Nc2ccc3c(c2)OC[C@H](C)N(C(=O)C2CCCC2)C[C@@H](C)[C@@H](OC)CN(C)C3=O)c1,/,/,/,3,/,/,/,/,
CC(O)(c1cccc(F)c1)c1nc(-c2csc3ccccc23)cs1 (stereo unspecified),-22,-18,-3,-3,9,/,/,/,
CCC(=C(c1ccc(O)cc1)c1ccc(OCCN(C)C)cc1)c1ccccc1,14,14,-5,5,-12,/,/,/,
O=C(N/N=C/c1ccco1)C1CC1c1ccccc1 (stereo unspecified),-17,-4,-6,-1,-19,-1,/,/,
CCc1nc2c(OCc3ccc(Cl)cc3)cccn2c1N(C=O)Cc1ccccc1,5,-14,-2,-71,7,/,/,/,
O=C(CCl)N(c1ccccc1)C1CCCCC1,97*,92*,-92*,61*,110*,95*,92*,106*,Mdm2-MdmX confirm=103*
N=c1c2c(-c3ccccc3)c(-c3ccccc3)n(Cc3ccco3)c2ncn1CCCn1ccnc1,11,21,-20,69*,66*,88*,16,74*,
O=c1cc(-c2ccccc2)oc2ccc3ccccc3c12,63,-67,-67*,51*,43,/,70*,57*,
CCCCCCCCCCCCCCCC[n+]1ccc(C(N)=O)cc1,69,63*,-69*,80*,98*,18,53*,100*,Mdm2-MdmX confirm=100*
CCOC(=O)C(=O)N(C)c1c(CC)nc2c(OCCC3CCCCC3)cccn12,10,7,-2,10,16,/,/,/,
Cc1c(Br)cccc1NC(=O)C1(C)CCN1Cc1ccccc1OC(F)F (stereo unspecified),-4,3,3,-2,32,/,/,/,
Cc1ccc(C(C)C)c(OCC(=O)Nc2ccc3c(c2)nc(CCN2CCCCC2)n3C)c1,2,20,-16,23,105*,95*,/,/,Mdm2-MdmX confirm=101*
SMILES,Shn3 inh set2,CF NFkB block,KKLEB tox,HIF-2a block,Peg3 prom inh,TRPM1 prom inh,HIF-2a inh conf,HIF-1a cs,others
CCC(C)[C@H](N)C(=O)N[C@H]1CCC2C3CC=C4C[C@@H](O)CC[C@]4(C)C3CC[C@@]21C (stereo partly specified),18,32,-67*,86*,110*,/,-1,50*,
O=C(O)c1ccc(N/N=C/c2c[nH]c3ccccc23)cc1,31,16,-1,51*,67*,58,78*,60*,
CCN(CC)C(=O)Cn1cc(C(=O)C(=O)N2CCN(Cc3ccccc3)CC2)c2ccccc21,13,-10,-17,18,14,-10,/,/,
O=C(N/N=C/c1ccc[nH]1)c1ccc(COc2cccc3cccnc23)cc1,90*,42,-54*,25,89*,46,/,/,Mdm2-MdmX confirm=97*
O=C(Nc1cc(C(F)(F)F)cc(C(F)(F)F)c1)Nc1cnn(-c2ccc([N+](=O)[O-])cc2)c1C(F)(F)F,60,77*,-69*,57*,96*,70*,7,106*,Mdm2-MdmX confirm=103*
O=[N+]([O-])c1cc(S(=O)(=O)N2CCCCCC2)ccc1Cl,0,-12,-3,40*,69*,38,29,68*,
CCc1ccc(S(=O)(=O)ON2C(=O)c3ccccc3C2=O)cc1,46,3,10,46*,51*,11,51*,-4,
c1csc(-c2ccc3nncn3c2)c1,-4,4,4,7,1,/,/,/,
CCn1c(CN2CCC(C)CC2)nc2cc(S(=O)(=O)N3CCCCC3)ccc21,-15,10,2,19,9,/,/,/,
Cc1cc(C)nc(SCc2ccc(C(=O)NNC(=O)Nc3cccc(Cl)c3)cc2)n1,17,40,-8,90*,75*,9,50*,105*,
